Results reported in PubChem BioAssay AID1159580 (chemical genetic matrix, 2015).
The campaign covered roughly 5,500 compounds. About 2,000 (36%) were called active. Another 18% or so got no clear call; they are omitted. No stated cut-off is given here; in the data, active means normalized growth mostly below about 0.91 (no sharp cut-off); inconclusive means no clear call, values can overlap the other calls; inactive means mostly above about 0.92. This is one part of the list.

Test: chemical genetic growth profiling, strain panel (AID 1159580);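 further: tested at 20 µM; growth read once vehicle control cultures reached saturation at 30 °C; 1 = growth at the plate median or of vehicle wells; lower values mean less growth of the strain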
Settings: S. cerevisiae deletion strains, growth OD

Measured: normalized growth

C(=C\c1ccccc1)/CN1CCN(C(c2ccccc2)c2ccccc2)CC1
inactive: locus YAL040C, strain CLN3, active compounds read low 0.995 | locus YCL061C, strain MRC1 (second series), active compounds read low 0.992 | locus YMR307W, strain GAS1, active compounds read low 0.998 | locus YNL153C, strain GIM3, active compounds read low 0.851 | locus YNL197C, strain WHI3, active compounds read low 1.11 | locus YNL224C, strain SQS1, active compounds read low 1.02 | locus YOR083W, strain WHI5 (second series), active compounds read low 0.99 | locus YPL055C, strain LGE1, active compounds read low 1
active: locus YER002W, strain NOP16, active compounds read low 1.09 [resistant]
